Tgondii IFNg: inhibitors of Toxoplasma gondii growth with IFN-gamma | 3.8% of 69,000 active | Toxoplasma gondii growth in IFN-gamma-treated host cells; active compounds read low | activity change, negative = inhibition, % (test concentration not listed); in the data active = activity change below about -70%, passing the limit was not always enough;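 also: host cells are HeLa cells infected with Toxoplasma gondii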
* marks the source's active call; other numbers are inactive results; i = inactive; ! = not active in a repeat. Only a selection was taken, and hits are over-represented in it overall.

SMILES	Tgondii IFNg
CC1(C)C(=O)NC(=O)N1CC(=O)N1CCCC(CCc2ccc(F)cc2)C1 (stereo not drawn)	1.9
O=c1[nH]c(O)c(N=Nc2ccc(S(=O)(=O)N3CCCC3)cc2)c(=O)[nH]1	-74.2*
Cc1nn(Cc2nc(-c3ccc(NC(=O)c4cccc(F)c4)cc3)oc2C)c(C)c1C	48.8
Cc1ccc(NC(=O)C2CC(=O)Nc3nc4ccccc4n32)c(C)c1 (stereo not drawn)	91.3
CC(C)c1cc(C2CCN(C(=O)[C@@]34CC[C@@](C)(OC3=O)C4(C)C)CC2)[nH]n1	-3.7
CN(C)CC(=O)N1C[C@H]2CCC[C@]2(COCC2CCOCC2)C1	74.4
COc1ccc(NC(=O)c2ccc(-c3ccc(-c4noc(C)n4)cc3C)cc2)cc1OCCN(C)C	-76.9*!
O=C(NCc1cc(F)cc(F)c1)c1c(O)c2cccnc2n(-c2cccc(F)c2)c1=O	106.0
COc1ccc2c3c([nH]c2c1)[C@H](CO)N(C(C)=O)CC31CCN(C(=O)c2ccc3c(c2)OCO3)CC1	-13.2
CO[C@H]1CN(C)C(=O)c2ccc(NC(=O)Nc3cc(F)ccc3F)cc2OC[C@@H](C)N(C(=O)c2ccccn2)C[C@@H]1C	-88.3*
Cc1cccc(C(=O)N2CCc3c([nH]c4ccccc34)C2c2cccnc2)c1 (stereo not drawn)	-108.5*
O=C1NCC2(CCN(C(=O)CN3CSCC3=O)CC2)Oc2ccccc21	65.8
CCCSCCCNc1nc(-c2nnc(-c3ccc(C)cc3)o2)nc2ccccc12	-25.6
Cc1cc(C)n(Cc2nc(-c3ccc(NC(=O)c4cc(F)ccc4F)cc3)oc2C)n1	-81.0*
Cn1c(CCC(=O)N2CCCC3(CNC(=O)O3)C2)nc2cccnc21 (stereo not drawn)	35.8
CCC1Oc2ccc(C(=O)c3ccco3)cc2NC1=O (stereo not drawn)	15.1
CN(C)S(=O)(=O)N1CCO[C@H]2[C@@H](OCc3cccnc3)CC[C@H]21	1.9
O=C(Nc1ccc(F)cc1)c1cccnc1Oc1ccccc1	-31.2
C=CCn1cnc(-c2ccccc2)c1-c1ccc2onc(C)c2c1	-0.7
Cc1cc(C)c(S(=O)(=O)Nc2ccccc2C(F)(F)F)c(C)c1	10.1
C=CCN1CCN(S(=O)(=O)c2cn(C)cn2)Cc2cccnc21	-46.5
CC(C)CCN1C[C@H]2[C@H](C(=O)Nc3ccccc3)CCS(=O)(=O)[C@H]2C1	-93.8*
OCCN1CCN(CC/C=C2/c3ccccc3Sc3ccc(Cl)cc32)CC1	-74.0*
O=C(NC[C@H]1N[C@H](CO)[C@H]1c1ccc(-c2ccccc2F)cc1)c1ccccn1	-29.7
Cc1ccc(C2c3[nH]c4ccccc4c3CCN2C(=O)c2ccccc2)cc1 (stereo not drawn)	i
SMILES	Tgondii IFNg
O=C(NCc1ccccc1Cl)c1c(O)c2cccnc2n(-c2ccc(F)cc2)c1=O	115.3
c1ccc(-c2cc3ncnc(N4CCSCC4)c3s2)cc1	-98.7*
COc1cccc(CCNC(=O)C2CC3CCC2(C)C[C@]32NC(=O)c3ccccc3N2)c1 (stereo partly drawn)	-14.9
Cn1ncc2c(N3CCC(OCc4cccnc4)CC3)nc(C(C)(C)C)nc21	4.7
Cc1cc2cc(NC(=O)c3ccc(-n4cnnc4)cc3)cc(Cl)c2o1	-9.0
COc1ccc(NC(=O)c2nnn(Cc3nc(-c4ccc(OC(C)C)cc4)oc3C)c2C)c(OC)c1	-37.7
Cc1ccc(F)cc1-n1c(-c2ccn[nH]2)n[nH]c1=O	7.6
OC1(c2ccc(Cl)c(Cl)c2)CSc2nc3cc(C(F)(F)F)ccc3n21 (stereo not drawn)	-83.6*
COc1ccccc1NC(=O)CCNC(=O)c1ccc2c(c1)CCO2	11.0
COc1cccc(CN2CCC3(CC(NS(=O)(=O)C4CC4)C3)C2)c1 (stereo not drawn)	-3.9
CCC(C)(C)NC(=O)CN1C(=O)CCc2cc(S(=O)(=O)N3CCCCC3C)ccc21 (stereo not drawn)	6.9
CCn1ncc(C(=O)NCCc2nccc(-c3ccccc3)n2)c1C	-4.8
Fc1ccc(N2CCCN(Cc3ccc4nonc4c3)CC2)cc1	30.1
CCOC(=O)N1CCN(C(=O)c2ccc(N3CCC(NCc4cccs4)CC3)cc2)CC1	-2.2
COCCNC(=O)c1ccc(-c2nc(CN3CCc4ccccc43)c(C)o2)cc1	160.0
CCOc1cccc(C2c3[nH]c4ccccc4c3CCN2C(=O)c2ccccc2F)c1 (stereo not drawn)	-64.5
CCOC(=O)CC(=O)Nc1ccc(-c2nc(-c3cc(C)ccc3C)co2)cc1	-28.8
Cc1nn(C)cc1-c1ccnc(N(C)Cc2cccc(CN(C)C)c2)n1	-1.9
O=c1[nH]n(CCO)c(=O)c2cccnc12	76.8
Cc1nnsc1C(=O)OCCN(C)c1ccc(C#N)cn1	-4.1
CN(C)C1CCN(C(=O)c2cc(-c3cnc(-c4cccc(F)c4)nc3)cn2C)CC1	-24.6
Cc1nn(-c2ccc(F)cc2)c(C)c1CNC(=O)COc1ccc2c(c1)OCO2	41.0
COCCN(CCOC)C(=O)c1cc(-c2cnc(Nc3ccccc3)nc2)cn1C	16.2
O=C(Nc1ccn(Cc2ccc(Cl)cc2Cl)n1)c1ccc(F)cc1	-96.6*
O=C(OCC1CC(c2ccccc2)=NO1)c1ccc2ccccc2n1 (stereo not drawn)	68.0
Cc1c(C(=O)NCCCN2CC(C)CC(C)C2)oc2ccc3c(c12)C(O)CC1(CCCCC1)O3 (stereo not drawn)	-112.0*
N[C@@H](Cc1cc(I)c(Oc2cc(I)c(O)c(I)c2)c(I)c1)C(=O)O	12.6
